From PubChem BioAssay
ULK1 primary: human ULK1 kinase inhibition, primary screen; AlphaScreen Atg13 phosphorylation by ULK1, luminescence; actives 1.9% (n = 30,000); inhibition, % at 5.96 µM; O75385; in the data active = inhibition above about 43%;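 also: 0% = median of compound wells and 100% = no enzyme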
ASK1 inh: inhibitors of human ASK1 kinase. inhibition, % at 7.44 µM. AlphaScreen MKK6 phosphorylation by ASK1, luminescence. actives 0.99% (n = 22,000). Q99683; in the data active = inhibition above about 35%;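 also: 0% = median of compound wells and 100% = no enzyme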
Active calls of the source: *. Shown are actives, neighbours in structure and some others; about 2.5% of the full set was active somewhere.

CCC(CC)N1CCN(Cc2cccc(F)c2)CC1 was read as ULK1 primary 8.
O=P(Oc1ccccc1)(Oc1ccccc1)N1CCCCC1 was read as ULK1 primary 0.
Screening CCC(CC)N1CCN(Cc2ccc(OC)cc2)CC1 returned ULK1 primary 4.
Screening NCCc1cc(O)c(O)cc1O returned ULK1 primary 91*.
`COc1ccc(Oc2ncc(F)c(-c3cc(N4CCOCC4)cc(C(F)(F)F)c3)n2)cc1` (tested in a mixture with another compound) gave ULK1 primary 2 and ASK1 inh -64.
For COc1ccc(/C=C2/C(=N\O)C3CCN2CC3)cc1 the results were ULK1 primary -7.
CN(CCN(C)C(C)(C)C)C(=O)C(O)(c1ccccc1)c1ccccc1 was read as ULK1 primary -8.
Screening Oc1cc(Cl)ccc1Oc1ccc(Cl)cc1Cl returned ULK1 primary 44*.
CCCCCCCCCC(=O)OC1CCC2C3CCC4=CC(=O)CCC4C3CCC12C (centres undefined) was read as ULK1 primary 4.
For Oc1ccc(Cl)cc1Cc1ccccc1 the results were ULK1 primary -34.
CCC(Br)(CC)C(=O)NC(N)=O was read as ULK1 primary 82*.
COc1cccc(CNC(=O)c2nn(CC3CC3)c3cc(-c4ccnc(N)n4)ccc23)c1 was read as ULK1 primary -4 and ASK1 inh -17.
CCC(CO)NC(=O)[C@@H]1C=C2c3cccc4[nH]cc(c34)C[C@H]2N(C)C1 (some centres undefined) was read as ULK1 primary 53*.
`C1CN1c1nc(N2CC2)nc(N2CC2)n1` gave ULK1 primary 10.
Screening CN(C)[C@@H]1C(=O)C(C(N)=O)=C(O)[C@@]2(O)C(=O)C3=C(O)c4c(O)cccc4[C@@](C)(O)[C@H]3[C@H](O)[C@@H]12 returned ULK1 primary 51*.
CC[n+]1c(-c2ccccc2)c2cc(N)ccc2c2ccc(N)cc21 was read as ULK1 primary 62*.
`CN1C[C@H](C(=O)N[C@]2(C)O[C@@]3(O)C4CCCN4C(=O)[C@H](Cc4ccccc4)N3C2=O)C=C2c3cccc4[nH]cc(c34)C[C@H]21` (some centres undefined) gave ULK1 primary 23.
`CNC(C)Cc1ccc(O)cc1` (centres undefined) gave ULK1 primary -6.
